In PubChem BioAssay (EPA / NIEHS):
Records with an inconclusive call do not appear. Some compounds were tested as several samples or in several runs, with calls that do not always agree. The source made the active and inactive calls. How the source made its calls, unless noted: active means hit-call score of the fitted dose curve at least 0.9, where 1 is the maximum; inactive means score below 0.9.

Columns and labels:
[1] = biological target: Nuclear respiratory factor 1 (Homo sapiens) (UniProt Q16656); experiment: ATG_NRF1_CIS: Attagene CIS-FACTORIAL HepG2 Assay for human Nuclear Respiratory Factor 1 (NRF1) Orphan Gene (AID 2282987); conditions: HepG2 NRF1 cis-element reporter, Attagene multiplex; actives raise or lower the signal
In short: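 Endogenous NRF1-driven reporter transcription measured in transiently transfected human HepG2 liver cells. Readout: reporter mRNA by RT-PCR and capillary electrophoresis with fluorescence detection, 24 h post-dosing. Gain or loss of signal fitted relative to DMSO baseline.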

[2] = ATG_NFI_CIS: Attagene CIS-FACTORIAL HepG2 Assay for human Nuclear Factor I (NFI) (AID 2282989); conditions: HepG2 cis-regulatory reporter, NFI response element transcription; actives raise or lower the signal
In short: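 Multiplexed cis-reporter system in human HepG2 cells reports native TF activity as reporter mRNA induction 24 h post-dose. Fragments labelled with 6-FAM, HpaI-digested and resolved by capillary electrophoresis; activity fitted both directions versus DMSO.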

[3] = biological target: Myc proto-oncogene protein (Homo sapiens) (UniProt P01106); experiment: ATG_Myc_CIS: Attagene CIS-FACTORIAL HepG2 Assay for human Myelocytomatosis (Myc) Proto-Oncogene Transcription Factor (AID 2282990); conditions: HepG2, Attagene cis-reporter transcription factor activity; actives raise or lower the signal
In short: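 Transiently transfected HepG2 cells bearing cis-promoter reporter units for endogenous transcription factors; 24 h exposure. Reporter mRNA measured by RT-PCR, 6-FAM primer extension, HpaI cut and capillary electrophoresis; bidirectional fit relative to DMSO.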

[4] = ATG_NF_kB_CIS: Attagene CIS-FACTORIAL HepG2 Assay for human Nuclear Factor Kappa B (NF-kB) (AID 2282991); conditions: HepG2 Attagene cis-factorial NF-kB reporter mRNA; actives raise or lower the signal
In short: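 Read-out: reporter transcript levels quantified by RT-PCR plus capillary electrophoresis of 6-FAM-labelled, HpaI-cut fragments. Transfected HepG2 cells, 24 h compound exposure, endogenous NF-kB-driven cis element; gain or loss scored versus DMSO.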

[5] = ATG_NRF2_ARE_CIS: Attagene CIS-FACTORIAL HepG2 Assay for human Nuclear Factor Erythroid 2 Related Factor 2 (NFR2) response to Antioxidant Response Elements (ARE) (AID 2282992); conditions: HepG2 Attagene ARE/NRF2 reporter, transcription factor activity; actives raise or lower the signal
In short: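 Endogenous transcription factor activity in human liver HepG2 cells is tracked via a cis-element-driven reporter within a multiplexed set. mRNA induction is read by RT-PCR and capillary electrophoresis after 24 h, with DMSO as baseline.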

[6] = ATG_Oct_MLP_CIS: Attagene CIS-FACTORIAL HepG2 Assay for human Octamer-Binding Transcription Factor (Oct) (AID 2282993); conditions: HepG2 Attagene cis-factorial Oct reporter, mRNA; actives raise or lower the signal
In short: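 After 24 h compound exposure, transfected HepG2 cells were lysed for total RNA; reporter-specific cDNA was PCR-amplified, fluorescently labelled and sized by capillary electrophoresis. Bidirectional curve fitting used DMSO as baseline.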

[7] = biological target: Cellular tumor antigen p53 (Homo sapiens) (UniProt P04637); experiment: ATG_p53_CIS: Attagene CIS-FACTORIAL HepG2 Assay for human p53 Transcription Factor (AID 2282994); conditions: HepG2 p53 cis-element reporter, Attagene mRNA; actives raise or lower the signal
In short: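 Steps: transfect HepG2 with multiplexed cis reporter constructs; dose chemicals 24 h; extract RNA, reverse-transcribe, PCR-amplify reporter sequences; FAM-label, HpaI-digest, resolve fragments by CE. Activity fitted both directions relative to DMSO.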

[8] = BSK_3C_TissueFactor: BioMAP Diversity Plus: 3C Assay for Tissue Factor Biomarker Activity (AID 2282997); conditions: BioMAP 3C HUVEC, tissue factor biomarker readout; actives raise or lower the signal
In short: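 Tissue factor on primary human umbilical vein endothelium was read by ELISA 24 h after dosing, gain or loss relative to DMSO. Cytotoxicity ran alongside via SRB (0.1%, TCA-fixed, 560 nm).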

[9] = BSK_3C_uPAR: BioMAP Diversity Plus: 3C Assay for Urokinase-type plasminogen activator receptor (uPAR) Biomarker Activity (AID 2282998); conditions: BioMAP 3C HUVEC, uPAR biomarker ELISA; actives raise or lower the signal
In short: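 Values derive from bidirectional curve fitting relative to DMSO, which served as baseline of activity. uPAR was measured by ELISA in human umbilical vein endothelial primary cultures 24 h after compound addition.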

[10] = BSK_3C_VCAM1: BioMAP Diversity Plus: 3C Assay for Vascular cell adhesion molecule 1 (VCAM1) Biomarker Activity (AID 2282999); conditions: BioMAP 3C HUVEC, VCAM1 ELISA, cytokine-stimulated; actives raise or lower the signal
In short: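 HUVEC primary cells, 24 h compound exposure; VCAM-1 by ELISA; gain/loss of signal fitted bidirectionally vs DMSO baseline.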

[11] = BSK_4H_Eotaxin3: BioMAP Diversity Plus: 4H Assay for Eotaxin 3 Biomarker Activity (AID 2283000); conditions: primary human endothelial cells (HUVEC); actives raise or lower the signal
In short: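 Human umbilical vein endothelial cells (BSK_4H system) dosed with test chemical; Eotaxin-3 (CCL26) measured by ELISA 24 h after dosing. Bidirectional curve fitting relative to DMSO negative control as baseline.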

[12] = biological target: human Peroxisome Proliferator-activated Receptor delta (PPARd), PPARD (gene 5467) (UniProt Q03181); experiment: ATG_PPARd_TRANS: Attagene TRANS-FACTORIAL HepG2 Assay for human Peroxisome Proliferator-activated Receptor delta (PPARd) (AID 2283002; active means hit-call score of the fitted dose curve at least 0.9, where 1 is the maximum)
In short: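 HepG2 cells transiently transfected with GAL4-UAS multiplexed reporter units driven by exogenous chimeric NR-GAL4 proteins; 24 h compound exposure. Reporter mRNA measured by RT-PCR, 6-FAM primer extension, HpaI digestion and capillary electrophoresis; gain of signal fitted relative to DMSO.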

[13] = read-out: Intercellular Adhesion Molecule 1 (ICAM1), ICAM1 (gene 3383); experiment: BSK_3C_ICAM1: BioMAP Diversity Plus: 3C Assay for Intercellular Adhesion Molecule 1 (ICAM1) Biomarker Activity (AID 2283003); conditions: primary human endothelial cells (HUVEC); actives raise or lower the signal
In short: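 ELISA read-out of ICAM-1; HUVEC (primary human), 3C system, 24 h post-dosing; bidirectional fit vs DMSO baseline.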

[14] = BSK_3C_Proliferation: Cell Proliferation Assessment in the BioMAP Diversity Plus: 3C Assay (AID 2283006); conditions: primary human endothelial cells (HUVEC)
In short: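 HUVEC, sub-confluent; 48 h chemical exposure; 10% TCA fix, 0.1% SRB stain, A560 total protein. Gain or loss of signal fitted both directions vs DMSO control.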

[15] = biological target: Peroxisome proliferator-activated receptor gamma (Homo sapiens) (UniProt P37231); experiment: ATG_PPARg_TRANS: Attagene TRANS-FACTORIAL HepG2 Assay for human Peroxisome Proliferator-activated Receptor-gamma (PPARg) (AID 2283007; active means hit-call score of the fitted dose curve at least 0.9, where 1 is the maximum)
In short: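 Read-out: reporter mRNA induction, detected by fluorescence after RT-PCR and capillary electrophoresis. Transiently transfected human HepG2 liver cells carrying a chimeric NR-Gal4 construct were dosed for 24 h; activity was fitted upward relative to DMSO.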

[16] = biological target: Nuclear receptor subfamily 1 group I member 2 (Homo sapiens) (UniProt O75469); experiment: ATG_PXR_TRANS: Attagene TRANS-FACTORIAL HepG2 Assay for human Pregnane X Receptor (PXR) (AID 2283008; active means hit-call score of the fitted dose curve at least 0.9, where 1 is the maximum)
In short: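 HepG2 transfected (FuGene 6) with GAL4-UAS reporter units + PXR-Gal4 chimera; dosed 24 h. Total RNA → oligo(dT) RT → PCR → 6-FAM primer extension → HpaI cut → CE. Gain-of-signal vs DMSO.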

[17] = biological target: human Peroxisome Proliferator-activated Receptor alpha (PPARa), PPARA (gene 5465) (UniProt Q07869); experiment: ATG_PPARa_TRANS: Attagene TRANS-FACTORIAL HepG2 Assay for human Peroxisome Proliferator-activated Receptor alpha (PPARa) (AID 2283001; active means hit-call score of the fitted dose curve at least 0.9, where 1 is the maximum)
In short: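 Transient HepG2 transfection, GAL4-UAS reporters, NR-Gal4 chimeras; 24 h compound exposure. Readout: reporter transcripts by RT-PCR, 6-FAM primer extension, HpaI digest, capillary electrophoresis. Positive direction vs DMSO baseline.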

[18] = biological target: human Retinoic Acid Receptor beta (RARb), RARB (gene 5915) (UniProt P10826); experiment: ATG_RARb_TRANS: Attagene TRANS-FACTORIAL HepG2 Assay for human Retinoic Acid Receptor beta (AID 2283004; active means hit-call score of the fitted dose curve at least 0.9, where 1 is the maximum)
In short: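 Induction of reporter mRNA from a chimeric RARb-Gal4 construct was measured by RT-PCR, FAM labelling, HpaI digestion and capillary electrophoresis. Measurements followed 24 h compound treatment of transiently transfected human HepG2 liver cells, with DMSO as baseline.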

[19] = biological target: Retinoic acid receptor alpha (Homo sapiens) (UniProt P10276); experiment: ATG_RARa_TRANS: Attagene TRANS-FACTORIAL HepG2 Assay for human Retinoic Acid Receptor alpha (RARa) (AID 2283005; active means hit-call score of the fitted dose curve at least 0.9, where 1 is the maximum)
In short: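 HepG2 transiently transfected with multiplex GAL4-UAS reporter units including a human RARa–GAL4 chimera; 24 h compound exposure. Reporter mRNA quantified by RT-PCR, 6-FAM labeling and capillary electrophoresis; gain of signal versus DMSO.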

[20] = biological target: human Retinoic Acid Receptor gamma (RARg), RARG (gene 5916) (UniProt P13631); experiment: ATG_RARg_TRANS: Attagene TRANS-FACTORIAL HepG2 Assay for human Retinoic Acid Receptor gamma (RARg) (AID 2283009; active means hit-call score of the fitted dose curve at least 0.9, where 1 is the maximum)
In short: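 Readout: reporter transcript levels via RT-PCR, 6-FAM primer-extension labelling, HpaI digestion and capillary electrophoresis. Cells: HepG2 carrying transfected RARg-GAL4 chimera plus UAS reporter set. Dosing 24 h; DMSO negative control.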

Measured: AC50

Sequence of human Peroxisome Proliferator-activated Receptor alpha (PPARa), PPARA (gene 5465) (Q07869 whole entry, looked up, the tested form may be a part): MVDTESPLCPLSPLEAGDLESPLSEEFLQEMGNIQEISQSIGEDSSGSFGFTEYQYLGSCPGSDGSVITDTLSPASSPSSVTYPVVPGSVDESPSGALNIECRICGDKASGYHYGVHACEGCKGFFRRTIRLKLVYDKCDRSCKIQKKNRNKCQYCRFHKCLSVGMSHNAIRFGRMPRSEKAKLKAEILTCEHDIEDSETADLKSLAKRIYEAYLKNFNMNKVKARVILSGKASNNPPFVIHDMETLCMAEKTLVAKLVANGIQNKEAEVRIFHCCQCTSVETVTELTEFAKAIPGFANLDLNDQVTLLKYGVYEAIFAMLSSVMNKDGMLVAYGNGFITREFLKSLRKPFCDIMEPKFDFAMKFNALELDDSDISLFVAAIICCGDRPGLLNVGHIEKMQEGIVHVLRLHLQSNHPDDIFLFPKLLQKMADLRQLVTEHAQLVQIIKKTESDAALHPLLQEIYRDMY
Sequence of Nuclear respiratory factor 1 (Homo sapiens) (Q16656 whole entry, looked up): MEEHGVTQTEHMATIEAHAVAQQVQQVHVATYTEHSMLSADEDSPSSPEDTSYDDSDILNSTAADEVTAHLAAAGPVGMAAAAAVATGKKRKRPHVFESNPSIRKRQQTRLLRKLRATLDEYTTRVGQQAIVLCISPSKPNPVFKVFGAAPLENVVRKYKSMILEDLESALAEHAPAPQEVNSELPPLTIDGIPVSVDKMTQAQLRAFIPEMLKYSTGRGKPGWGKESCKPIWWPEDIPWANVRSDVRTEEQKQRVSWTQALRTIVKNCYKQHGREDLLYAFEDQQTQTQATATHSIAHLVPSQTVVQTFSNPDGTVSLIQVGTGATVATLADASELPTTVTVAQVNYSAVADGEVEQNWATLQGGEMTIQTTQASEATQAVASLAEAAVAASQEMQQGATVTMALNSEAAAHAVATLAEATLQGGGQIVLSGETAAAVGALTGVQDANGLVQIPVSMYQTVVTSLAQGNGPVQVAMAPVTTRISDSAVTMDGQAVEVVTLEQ
Sequence of Peroxisome proliferator-activated receptor gamma (Homo sapiens) (P37231 whole entry, looked up, the tested form may be a part): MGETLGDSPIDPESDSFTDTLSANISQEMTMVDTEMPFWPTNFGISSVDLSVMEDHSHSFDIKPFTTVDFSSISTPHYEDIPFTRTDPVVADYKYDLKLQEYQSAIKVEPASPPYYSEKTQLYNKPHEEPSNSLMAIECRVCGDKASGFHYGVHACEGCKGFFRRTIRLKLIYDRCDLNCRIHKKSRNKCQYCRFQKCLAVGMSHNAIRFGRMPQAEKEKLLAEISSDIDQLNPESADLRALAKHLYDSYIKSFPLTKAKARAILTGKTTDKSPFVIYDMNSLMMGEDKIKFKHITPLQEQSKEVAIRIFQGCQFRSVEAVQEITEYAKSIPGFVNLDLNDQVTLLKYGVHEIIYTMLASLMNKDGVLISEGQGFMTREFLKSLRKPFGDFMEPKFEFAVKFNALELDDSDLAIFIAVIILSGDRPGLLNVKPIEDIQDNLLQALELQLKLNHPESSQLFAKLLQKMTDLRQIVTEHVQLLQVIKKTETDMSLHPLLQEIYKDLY
Sequence of human Peroxisome Proliferator-activated Receptor delta (PPARd), PPARD (gene 5467) (Q03181 whole entry, looked up, the tested form may be a part): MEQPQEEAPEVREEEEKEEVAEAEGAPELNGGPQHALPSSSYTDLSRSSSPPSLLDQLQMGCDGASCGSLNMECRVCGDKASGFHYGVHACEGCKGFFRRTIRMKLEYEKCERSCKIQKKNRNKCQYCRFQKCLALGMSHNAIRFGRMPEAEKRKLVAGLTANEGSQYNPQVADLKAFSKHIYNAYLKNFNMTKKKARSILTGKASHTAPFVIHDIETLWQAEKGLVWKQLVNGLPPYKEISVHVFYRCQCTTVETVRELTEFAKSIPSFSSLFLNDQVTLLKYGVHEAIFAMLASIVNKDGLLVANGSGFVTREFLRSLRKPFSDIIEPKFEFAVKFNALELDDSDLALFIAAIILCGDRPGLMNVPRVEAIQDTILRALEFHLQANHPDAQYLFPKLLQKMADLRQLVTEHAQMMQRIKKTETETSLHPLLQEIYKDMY
Sequence of Nuclear receptor subfamily 1 group I member 2 (Homo sapiens) (O75469 whole entry, looked up, the tested form may be a part): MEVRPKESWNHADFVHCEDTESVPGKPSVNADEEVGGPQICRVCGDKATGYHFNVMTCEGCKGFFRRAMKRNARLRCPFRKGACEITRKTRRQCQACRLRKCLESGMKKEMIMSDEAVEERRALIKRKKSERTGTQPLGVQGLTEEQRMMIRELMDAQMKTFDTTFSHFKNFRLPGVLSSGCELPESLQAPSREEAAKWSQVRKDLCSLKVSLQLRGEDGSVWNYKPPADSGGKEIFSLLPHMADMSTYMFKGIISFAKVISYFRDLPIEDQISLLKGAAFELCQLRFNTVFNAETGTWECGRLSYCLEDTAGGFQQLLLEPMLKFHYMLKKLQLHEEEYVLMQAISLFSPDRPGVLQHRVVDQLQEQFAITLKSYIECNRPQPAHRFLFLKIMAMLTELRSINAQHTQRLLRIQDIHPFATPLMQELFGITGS
Sequence of human Retinoic Acid Receptor beta (RARb), RARB (gene 5915) (P10826 whole entry, looked up, the tested form may be a part): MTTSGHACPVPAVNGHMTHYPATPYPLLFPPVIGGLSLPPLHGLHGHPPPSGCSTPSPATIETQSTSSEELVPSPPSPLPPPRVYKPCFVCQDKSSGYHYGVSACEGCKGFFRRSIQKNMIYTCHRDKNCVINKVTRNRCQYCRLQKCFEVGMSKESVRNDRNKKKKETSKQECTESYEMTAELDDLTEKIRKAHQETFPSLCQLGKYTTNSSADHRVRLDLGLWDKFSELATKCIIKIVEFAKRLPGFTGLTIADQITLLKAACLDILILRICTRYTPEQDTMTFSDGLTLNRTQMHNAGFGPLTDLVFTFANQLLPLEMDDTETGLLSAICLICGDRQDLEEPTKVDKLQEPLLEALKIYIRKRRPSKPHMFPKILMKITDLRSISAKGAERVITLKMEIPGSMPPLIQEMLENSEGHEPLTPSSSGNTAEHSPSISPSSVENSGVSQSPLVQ
Sequence of Cellular tumor antigen p53 (Homo sapiens) (P04637 whole entry, looked up, the tested form may be a part): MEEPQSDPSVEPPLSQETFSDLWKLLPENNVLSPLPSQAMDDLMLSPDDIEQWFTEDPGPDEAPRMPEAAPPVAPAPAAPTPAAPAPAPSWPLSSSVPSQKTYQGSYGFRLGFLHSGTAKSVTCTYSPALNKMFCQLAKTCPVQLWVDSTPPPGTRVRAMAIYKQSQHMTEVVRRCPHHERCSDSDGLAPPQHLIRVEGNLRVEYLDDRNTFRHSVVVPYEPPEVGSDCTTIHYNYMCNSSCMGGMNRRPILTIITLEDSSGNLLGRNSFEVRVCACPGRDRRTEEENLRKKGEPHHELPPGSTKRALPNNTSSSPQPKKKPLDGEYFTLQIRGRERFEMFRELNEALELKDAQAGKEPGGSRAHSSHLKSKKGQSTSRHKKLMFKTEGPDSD
Sequence of human Retinoic Acid Receptor gamma (RARg), RARG (gene 5916) (P13631 whole entry, looked up, the tested form may be a part): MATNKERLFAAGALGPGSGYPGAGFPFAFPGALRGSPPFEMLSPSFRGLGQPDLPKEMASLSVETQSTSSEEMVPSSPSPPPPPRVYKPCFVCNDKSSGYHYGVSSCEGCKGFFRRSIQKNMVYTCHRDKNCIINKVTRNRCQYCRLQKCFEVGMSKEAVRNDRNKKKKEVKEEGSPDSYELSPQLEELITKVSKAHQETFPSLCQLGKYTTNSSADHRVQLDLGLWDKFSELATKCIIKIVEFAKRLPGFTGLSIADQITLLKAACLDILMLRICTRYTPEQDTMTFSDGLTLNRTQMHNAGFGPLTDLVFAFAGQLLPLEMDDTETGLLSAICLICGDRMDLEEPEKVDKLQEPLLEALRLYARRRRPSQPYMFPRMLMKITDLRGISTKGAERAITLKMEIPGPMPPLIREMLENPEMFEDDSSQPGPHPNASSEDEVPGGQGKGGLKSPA
Sequence of Myc proto-oncogene protein (Homo sapiens) (P01106 whole entry, looked up): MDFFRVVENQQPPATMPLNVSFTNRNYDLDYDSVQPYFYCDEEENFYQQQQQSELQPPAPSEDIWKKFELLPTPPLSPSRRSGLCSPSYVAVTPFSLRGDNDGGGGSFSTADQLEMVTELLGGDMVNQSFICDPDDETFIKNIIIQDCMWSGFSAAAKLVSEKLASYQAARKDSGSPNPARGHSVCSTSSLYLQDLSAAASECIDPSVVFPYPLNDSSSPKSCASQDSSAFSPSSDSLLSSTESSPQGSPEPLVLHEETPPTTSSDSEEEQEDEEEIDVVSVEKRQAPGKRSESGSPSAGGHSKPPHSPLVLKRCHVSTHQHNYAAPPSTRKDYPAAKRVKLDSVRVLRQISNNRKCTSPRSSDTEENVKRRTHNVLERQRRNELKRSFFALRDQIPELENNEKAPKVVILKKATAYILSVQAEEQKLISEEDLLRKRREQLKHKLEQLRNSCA
Sequence of Retinoic acid receptor alpha (Homo sapiens) (P10276 whole entry, looked up, the tested form may be a part): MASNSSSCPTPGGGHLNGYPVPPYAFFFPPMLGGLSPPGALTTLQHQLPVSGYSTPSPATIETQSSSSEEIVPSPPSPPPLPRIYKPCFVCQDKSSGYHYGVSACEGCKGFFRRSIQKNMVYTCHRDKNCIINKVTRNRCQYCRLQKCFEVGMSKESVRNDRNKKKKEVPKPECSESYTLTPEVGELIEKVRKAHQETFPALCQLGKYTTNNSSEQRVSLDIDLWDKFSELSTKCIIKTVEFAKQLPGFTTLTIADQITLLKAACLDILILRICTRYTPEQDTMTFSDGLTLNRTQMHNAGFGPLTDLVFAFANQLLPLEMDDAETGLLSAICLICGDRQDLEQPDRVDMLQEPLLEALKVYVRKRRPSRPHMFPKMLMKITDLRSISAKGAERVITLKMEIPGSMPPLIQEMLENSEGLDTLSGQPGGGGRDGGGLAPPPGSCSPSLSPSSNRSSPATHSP

Nc1ccc([N+](=O)[O-])cc1O
active: [5] 16.1 µM | [8] 20 µM
not listed: [17] | [18] | [19] | [20]
inactive: all other assays above

O=C(O)C(F)(OC(F)(F)C(F)(OC(F)(F)C(F)(OC(F)(F)C(F)(F)C(F)(F)F)C(F)(F)F)C(F)(F)F)C(F)(F)F (centres undefined)
not listed: [7]
inactive: all other assays above

O=C(O)C(F)(F)C(F)(F)OC(F)(F)F
not listed: [6] | [12]
inactive: all other assays above

C=CC(F)(F)C(F)(F)C(F)(F)C(F)(F)C(F)(F)C(F)(F)C(F)(F)C(F)(F)C=C
not listed: [16] | [17] | [19]
inactive: all other assays above

FC(F)(F)C(F)(F)CNCC(F)(F)C(F)(F)F
not listed: [6] | [18] | [19]
inactive: all other assays above

FC(F)(F)C(F)(F)C(F)(F)C(F)(F)CCI
inactive: [1] | [2] | [3] | [4] | [5] | [6] | [7] | [8] | [9] | [10] | [11] | [17] | [12] | [13] | [19] | [14] | [15] | [16] | [20]
active: [5] 79.7 µM | [11] 10.6 µM | [15] 36.9 µM
